Pf growth 48h: P. falciparum growth inhibition at 48 hours (one generation); 310,000 compounds, 5.9% hits; P. falciparum luciferase growth in erythrocytes, 48 h; Potency, µM (highest dose often 28.7 µM), hits mostly inhibitors
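Compounds are pin-transferred into medium, infected erythrocytes (2% hematocrit, 0.1% parasitemia final) are added, and plates sit one parasite generation at 37 C in 5% CO2. Detection reagent is then added and luminescence measured.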
NS1 function inh: blocks influenza NS1 protein function; Potency, µM (top dose mostly 46.1 µM); 270,000 compounds, 0.4% hits; AID 2326; calls by dose curve; further: actives are rising curves; nearly all actives have a fitted effect of over 50% in size
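A cell-based growth assay was used: compounds that relieve NS1-induced slow growth of budding yeast raise OD600. Assay medium was yeast nitrogen base with ammonium sulphate and -URA supplement, pH 6.0, with 2% galactose.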
Pf growth 96h: P. falciparum growth inhibition at 96 hours; P. falciparum luciferase reporter growth, 96 h; Potency, µM (titrated, usually from 28.7 µM), usual class: inhibitors; 320,000 compounds, 6.9% hits
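Parasite growth measured via integrated firefly luciferase reporter in P. falciparum. Infected erythrocytes at 2% hematocrit, 0.05% parasitemia final were treated 96 hours at 37 C under 5% CO2, and luminescence was read.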
RE007 growth inh: less growth of the S. pombe RE007 Vpr strain; S. pombe RE007 Vpr strain, BacTiter-Glo ATP luminescence, 24 h; Potency, µM (doses to about 92.2 µM), hits mostly inhibitors; 360,000 compounds, 0.21% hits; AID 651644; active means well fitted falling curve with a large enough effect; inconclusive means small, poorly fitted or top-dose-only effect; inactive means no such curve, though single readings can be large or run the other way; further: nearly all actives have a fitted effect of over 50% in size
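Fission yeast RE007 carrying one integrated HIV-1 vpr copy, seeded at OD 0.01 in PMG+AL medium with 23 nL pinned compound. Grown 24 h at 30 degrees; viability read by BacTiter-Glo luminescence after 5 min.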
SARS PLP yeast: inhibitors of SARS-CoV papain-like protease in yeast. S. cerevisiae expressing SARS-CoV PLpro, growth rescue. Potency, µM (titrated, usually from 32.9 µM), usual class: activators. 330,000 compounds, 0.19% hits. AID 485353; calls by dose curve; further: nearly all actives have a fitted effect of over 55% in size
Numbers stand for hits; . = inactive; ? = inconclusive; / = not tested or not shown; [ ] = another dose, or the depositor's remark. This is a sample that favours compounds with a hit; in the whole collection about 9.5% have one here. Unless noted, the call rests on the fitted dose curve; in most records, active means well fitted inhibition curve with a large enough effect; inconclusive means small, poorly fitted or top-dose-only effect, or another doubt; inactive means no such curve, though single readings can be large or run the other way.

SMILES	Pf growth 48h	NS1 function inh	Pf growth 96h	RE007 growth inh	SARS PLP yeast
C=CCn1c(SCC(=O)N(C)CC(=O)Nc2ccc(C)cc2)nnc1-c1ccncc1	/	/	/	.	.
Cc1ccc2nc(-c3cccc(Br)c3)c(Cc3ccccc3C(F)(F)F)n2c1	/	/	/	.	/
CCC(C)(C)C1CCc2[nH]nc(C(=O)NCc3ccc(Cl)cc3)c2C1 (stereo unspecified)	?	/	?	.	.
CCOC(=O)C(NC(=O)c1ccccc1)(OCC1(CC)COC1)C(F)(F)F (stereo unspecified)	.	.	.	.	.
COc1ccc(Nc2nc3c([nH]2)c(=O)[nH]c(=O)n3C)cc1	.	/	13µM	.	.
CCOc1cc(N2CCOCC2)c(OCC)cc1NC(=O)CN1C(=O)NC2(CCCCC2C)C1=O (stereo unspecified)	?	/	.	.	.
C=CCn1c(=O)/c(=C2/Sc3ccccc3N2CC)s/c1=C1/C(=O)NN=C1C	15µM	.	.	/	.
CN1CCN(CCCNCc2cn(CCC#N)c3ccccc23)CC1	/	.	.	.	.
CC1(C)C(Cl)C(=O)C(C(=O)c2ccccc2)C(=O)C1Cl (stereo unspecified)	.	.	?	.	.
CCc1c(C2CC2)ncn1Cc1cccc(-c2ccccc2)c1	/	/	/	.	/
COc1ccc(C(CNC(=O)c2cccc(S(=O)(=O)N3CCCCC3)c2)N2CCCC2)cc1 (stereo unspecified)	?	/	10µM	.	.
Cc1ccc(S(=O)(=O)N2CCN(C(=O)Cn3c(=O)cnc4ccccc43)CC2)cc1	?	/	?	.	.
CCOC(=O)CN(C(=O)CSc1nnc(CNc2ccc(F)cc2)n1C)c1ccccc1	?	.	/	.	.
Cc1ccn2c(CNCCCn3cccn3)c(C(=O)N3CCCCCC3)nc2c1	.	.	.	.	.
CS(=O)(=O)N(CC(=O)NCCC1=CCCCC1)c1ccc2c(c1)OCO2	4.15µM	.	.	.	.
N[C@@H](Cc1nn[nH]n1)C(=O)O	/	.	/	/	/
CCOC(=O)Cn1cnc2c(nnn2-c2cccc(OC)c2)c1=O	.	.	.	/	.
COc1ccc(CC(=O)Nc2ccccc2C(=O)NCCc2ccccc2)cc1	?	.	11.7µM	.	.
Cn1c(N)c(C(=O)CSc2nnc(-c3c[nH]c4ccccc34)n2C2CC2)c(=O)[nH]c1=O	?	/	6.6µM	.	.
O=C(CN1C(=O)NC2(CCCCC2)C1=O)N1CCN(S(=O)(=O)/C=C/c2ccccc2)CC1	.	/	.	.	.
Cc1ccc(Cl)cc1NC(=S)Nn1cnnc1	.	.	2.6µM	.	?
CN(CCOc1ccc(Br)cc1)C(=O)CNC(=O)c1ccc2ccccc2c1	.	.	.	.	.
COc1ccc(Cc2nc(-c3ccc(NC(=O)c4cccnc4)cc3)no2)cc1	5.2µM	.	.	.	.
O=C(Nc1ccc(O)cc1)/C(=C\c1cccs1)NC(=O)c1ccccc1	.	.	.	.	.
c1ccc2c(c1)Nc1ccncc1S2	15µM	.	?	.	.
SMILES	Pf growth 48h	NS1 function inh	Pf growth 96h	RE007 growth inh	SARS PLP yeast
O=C1N/C(=N\N=C\c2cccs2)SC1Cc1ccc(Cl)cc1 (stereo unspecified)	?	.	0.74µM	.	.
CCn1c(=S)sc2c(=O)n(CC(=O)Nc3ccc(C(C)=O)cc3)c(C)nc21	.	.	.	.	.
COc1ccccc1NC(=O)COC(=O)C1CC2CCCC(C1)C2=O (stereo unspecified)	/	/	/	.	.
CC(=O)c1ccc(N2CCN(C(=O)c3cn(Cc4ccccc4)nc3-c3cccnc3)CC2)c(F)c1	13µM	/	9.3µM	.	.
O=C1C2=C(C(=O)c3ccccc31)C1O[C@](CCCCN3C(=O)c4ccccc4C3=O)(Cc3c1ccc1ccccc31)O2	?	.	.[5.75 µM]	/	.[6.58 µM]
COc1ccc(Nc2ncnc3ccc(C)cc23)cc1	?	.	12µM	.	.
O=C(NC1CC1)C1=C[C@@H](c2c[nH]c3ccccc23)C[C@@H](OCc2ccc(CO)cc2)O1	.	.	?	.	.
O=C(Nc1ccccc1)N(Cc1ccccc1)CC(O)C(F)(F)F (stereo unspecified)	.	.	.	.	.
Cc1c(C)n2c(SCC(=O)N3CCOCC3)nnc2[nH]c1=O	?	/	?	.	.
Cn1c(Cn2cnc([N+](=O)[O-])n2)nnc1SCC(=O)Nc1ccccc1	.	.	2.9µM	.	.
Cc1ccccc1C(=O)NC(C(=O)Nc1nc2c(s1)CCCC2)C(C)C (stereo unspecified)	?	?	4.7µM	.	?
COCCn1c(N2CCCC2)nc2c1c(=O)[nH]c(=O)n2C	13µM	.	.	.	.
Clc1ccc(N=c2ssnc2Cl)cc1	.	.	?	?	.
O=C(C[n+]1cccc2ccccc21)c1ccc(Br)cc1	?	.	?	.	.
CCOC(=O)c1cnc(-n2nc(C)cc2C)nc1NCc1ccc2c(c1)OCO2	4.7µM	.	/	.	.
CCCCOCCO	/	/	/	.	/
NC(=S)NNc1ccc(Cl)c(Cl)c1	.	.	.	11.2µM	.
Cc1ccccc1NC(=S)NC(NC(=O)c1ccccc1C)C(Cl)(Cl)Cl (stereo unspecified)	?	?	2.62µM	.	.
CC(C)C[C@H]1CN(CCCC[C@H]2CNC(=O)C(=O)N2Cc2ccccc2)C(=O)C(=O)N1CCc1ccc(O)cc1	/	/	/	.	/
CC(Sc1nnc(COc2ccc(Cl)cc2)n1Cc1ccco1)C(=O)N1CCNC1=O (stereo unspecified)	?	/	8.28µM	.	.
COc1ccc(C(=O)/C=C/C(=O)N(Cc2ccc3c(c2)OCO3)C(C(=O)NC2CCCCC2)c2ccncc2)c(O)c1 (stereo unspecified)	5.2µM	.	.	.	.
Cc1cccc(OCC(=O)NCc2ccccc2)c1	.	.	9.3µM	.	.
